Source: PubChem BioAssay
ALOX12 inhib = qHTS Assay for Inhibitors of 12-hLO (12-human lipoxygenase). Polyunsaturated fatty acid lipoxygenase ALOX12 (Homo sapiens), P18054. Potency, µM (top dose mostly 57.1 µM), usual class: inhibitors. actives 0.12% (n = 150,000). purified 12-hLO, xylenol orange hydroperoxide absorbance; note: nearly all actives have a fitted effect of over 55% in size
Target sequence (P18054 whole entry, looked up): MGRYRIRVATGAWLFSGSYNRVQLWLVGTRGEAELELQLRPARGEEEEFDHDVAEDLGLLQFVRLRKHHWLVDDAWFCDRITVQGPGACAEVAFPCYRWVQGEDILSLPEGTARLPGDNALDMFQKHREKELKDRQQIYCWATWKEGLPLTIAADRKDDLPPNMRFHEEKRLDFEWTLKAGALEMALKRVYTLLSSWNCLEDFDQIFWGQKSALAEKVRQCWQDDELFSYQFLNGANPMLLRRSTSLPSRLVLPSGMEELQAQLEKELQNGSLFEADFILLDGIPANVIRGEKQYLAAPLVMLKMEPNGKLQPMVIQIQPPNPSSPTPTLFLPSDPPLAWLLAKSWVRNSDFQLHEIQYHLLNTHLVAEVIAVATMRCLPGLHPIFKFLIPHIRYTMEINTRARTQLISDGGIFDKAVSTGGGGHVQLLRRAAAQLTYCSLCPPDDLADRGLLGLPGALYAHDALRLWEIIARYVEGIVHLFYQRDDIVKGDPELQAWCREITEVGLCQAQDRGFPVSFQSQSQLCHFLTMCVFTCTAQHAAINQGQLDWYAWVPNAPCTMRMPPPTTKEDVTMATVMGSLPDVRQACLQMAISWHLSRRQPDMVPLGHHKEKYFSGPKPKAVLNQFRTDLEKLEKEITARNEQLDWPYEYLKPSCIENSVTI
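Lipoxygenase turnover measured by absorbance at 573 and 405 nm after Fe-XO development. Human 12hLO 150 nM, arachidonate 40 uM, pH 7.0 Hepes buffer with detergent; 15 min compound preincubation, 30 min reaction.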
ALOX15B inhib = qHTS Assay for Inhibitors of 15-hLO-2 (15-human lipoxygenase 2). purified 15hLO-2, xylenol orange hydroperoxide absorbance. Potency, µM (highest dose often 57.1 µM), most hits filed as inhibitors. actives 0.56% (n = 110,000); note: nearly all actives have a fitted effect of over 60% in size
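Purified human 15hLO-2 (50 nM) preincubated 15 min with compound, then 45 uM arachidonic acid for 90 min at RT in 25 mM Hepes pH 7.5, 0.01% Triton X-100. Hydroperoxide detected by Fe-xylenol orange; 573/405 nm absorbance ratio.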
Each line names hits and unclear results; the compound was inactive in the other large screens. The entries come from a sample that favours hits as a whole. Calls come from the whole dose curve; as a rule, active = well fitted curve in the direction sought with a large enough effect; inconclusive = small, poorly fitted or top-dose-only effect, or another doubt; inactive = no such curve, though single readings can be large; an effect the other way counts as inactive or inconclusive.

N#CC1=C2SCN(c3ccccc3)CN2C(=O)CC1c1cccs1 (stereo not given)	ALOX12 inhib inconclusive, ALOX15B inhib 12.6µM
CNC(=O)[C@@H]1O[C@@H](n2cnc3c(N)ncnc32)[C@@H](O)[C@H]1O	none
CCOc1cc(/C=N/NC(=O)c2cc(-c3cccc(OC)c3)n[nH]2)ccc1O	none (no result: ALOX15B inhib)
CCOC(=O)c1cc(C)[nH]c(=S)c1C#N	ALOX15B inhib 25µM
O=c1ccn([C@@H]2O[C@@H](COP(=O)(O)OP(=O)(O)O)[C@H](O)[C@@H]2O)c(=O)[nH]1	none
CC(C)(C)N1C(=O)Cc2c1nc(N)c1c(N)nc(N3CCCCC3CO)c(C#N)c21 (stereo not given)	ALOX12 inhib inconclusive, ALOX15B inhib 25µM
N#CC1=C2SCN(c3ccccc3)CN2C(=O)CC1c1ccccc1Cl (stereo not given)	ALOX12 inhib inconclusive, ALOX15B inhib 7.94µM
O=C(NC1(O)C(=O)c2ccccc2C1=O)c1ccccc1	ALOX15B inhib 25µM
Cc1ccc(S(=O)(=O)Nc2ccc(O)c(C(=O)O)c2)c(C)c1	none (no result: ALOX15B inhib)
CC1=NOC(=O)/C1=C\c1ccc(-c2ccc(Cl)cc2Cl)o1	ALOX15B inhib 7.9µM
COc1cc2c(cc1O)CC[C@@H]1[C@@H]2CC[C@@]2(C)[C@H](O)CC[C@H]12	none
CCCCCC[C@@H]([C@H](C)O)n1cnc2c(N)ncnc21	none
O=C1C2C3C=CC(CO)(O3)C2C(=O)N1c1ccc(-c2ccccc2)cc1 (stereo not given)	ALOX12 inhib inconclusive, ALOX15B inhib 0.398µM
COc1ccccc1OC[C@H](O)CN1CCN(CC(=O)Nc2c(C)cccc2C)CC1	none
Nc1ccc(N=Nc2ccccc2)c(N)c1	none
COc1ccc(C2=Nc3cccc4cccc(c34)N2)cc1	none
CC(=O)c1cccc(NS(=O)(=O)c2cccc(C(=O)O)c2)c1	none (no result: ALOX15B inhib)
CC(C)COc1ccc(CSCCNC(=S)Nc2ccccc2)cc1	ALOX12 inhib 28µM, ALOX15B inhib 25µM
O=C(NC(=S)Nc1ccc(N2CCCCC2)cc1)c1cccs1	ALOX12 inhib inconclusive, ALOX15B inhib 20µM
CCCCCCCCCCCCCCCC(=O)OCC(O)C1OC(=O)C(O)=C1O (stereo not given)	ALOX15B inhib 8.9µM
N#CC1=C2SCN(Cc3ccco3)CN2C(=O)CC1c1c(F)cccc1Cl (stereo not given)	ALOX15B inhib inconclusive
CCOC(=O)N1CCN(c2c(F)cc3[nH]c(=S)[nH]c3c2Br)CC1	ALOX12 inhib inconclusive, ALOX15B inhib 13µM
COCCNC(=O)c1ccc(-n2c(=O)c(=O)[nH]c3ccccc32)cc1	none (no result: ALOX15B inhib)
Fc1ccc2[nH]c3c(N4CCN(c5ccccc5)CC4)ncnc3c2c1	none
CCOC(=O)Cc1csc(NC(=O)c2sc3nc4ccc(CC)cc4cc3c2N)n1	ALOX12 inhib 10µM
CN(C)CC(C)(C)CNC(=O)c1ccc(Cc2nc3ccccc3[nH]2)cc1	none (no result: ALOX15B inhib)
O=[N+]([O-])c1cc(C(F)(F)F)ccc1NCCCCNS(=O)(=O)c1ccc(Cl)cc1	none (no result: ALOX15B inhib)
COc1ccc(OC)c(N=C2C(=O)Nc3ccccc32)c1	none
COc1ccc(OC)c(C2C=C(C34CC5CC(CC(C5)C3)C4)NC(=S)N2)c1 (stereo not given)	ALOX12 inhib 7.1µM (no result: ALOX15B inhib)
COC(=O)CC[C@@H](C)[C@H]1CC[C@H]2[C@H]3CC[C@H]4C[C@@H]5CC[C@@]4(C)C3(O5)[C@@H](Br)[C@@H](Br)[C@@]12C	none
OCCN1CCN(C(c2cccs2)c2ccc3cccnc3c2O)CC1 (stereo not given)	ALOX12 inhib 14µM
Cc1ccc(N=c2ssnc2Cl)cc1	ALOX12 inhib 28.2µM, ALOX15B inhib inconclusive
CC(C)(C)c1cc(C(c2cccnc2)N2CCN(CCO)CC2)cc(C(C)(C)C)c1O (stereo not given)	none
O=C(NO)c1ccccc1	none
CC(C)(C)C(=O)NCC12C=CC(O1)C1C(=O)N(c3ccccc3)C(=O)C12 (stereo not given)	none (no result: ALOX15B inhib)
Cn1c(=O)c2c(ncn2CN2CCN(Cn3cnc4c3c(=O)n(C)c(=O)n4C)CC2)n(C)c1=O	none
O=[N+]([O-])c1ccc(NC(=S)NCCc2ccccc2)cc1	none (no result: ALOX15B inhib)
CCn1c(NC(=O)C2CCCCC2)nc2ccccc21	none (no result: ALOX15B inhib)
S=C(NNc1ccnc2cc(Cl)ccc12)Nc1ccccc1Cl	none (no result: ALOX15B inhib)
CS(=O)(=O)N(CC(=O)O)c1ccccc1	none (no result: ALOX15B inhib)
NC(N)=N/N=C\c1ccc(O)c(C(=O)O)c1	none
O=C(O)/C=C\[C@H](O)c1ccc(Cl)cc1	none
CN1CCC[C@@H]1c1cccnc1.O=C(O)c1ccccc1O.O=C([OH2+])c1ccccc1O.O=C([OH2+])c1ccccc1O.O=C([OH2+])c1ccccc1O.[Mn]	none
c1ccc2sc(SN3CCOCC3)nc2c1	ALOX15B inhib 20µM
CCC(C)C1NC(=O)C(CCNCS(=O)(=O)O)NC(=O)C(NC(=O)C(CCNCS(=O)(=O)O)NC(=O)C(NC(=O)C(CCNCS(=O)(=O)O)NC(=O)CCCCC(C)C)C(C)O)CCNC(=O)C(C(C)O)NC(=O)C(CCNCS(=O)(=O)O)NC(=O)C(CCNCS(=O)(=O)O)NC(=O)C(C(C)CC)NC1=O (stereo not given)	ALOX12 inhib inconclusive, ALOX15B inhib 4µM
Nc1c(S(=O)(=O)O)cc(S(=O)(=O)O)c2ccc(N=Nc3ccccc3)c(O)c12	none
CCCCCCCCCCCCCCCCCC(=O)OCC(C)O (stereo not given)	none
CCOc1ccc(NS(=O)(=O)c2ccc3[nH]cc(C(=O)NCC4CCCO4)c(=O)c3c2)cc1 (stereo not given)	none
CCN(C=NC1=NN(c2cccc(C(F)(F)F)c2)CC1)CC	none (no result: ALOX15B inhib)
CC1CCN(CC[C@@H]2CCCN2S(=O)(=O)c2cccc(O)c2)CC1	none
Cc1cc2c(cc1C)-c1nnc(-c3ccc4ccccc4n3)n1C(C)(C)C2	none
CC1=C(C(=O)OCc2ccccc2)C(c2ccc(C3CCCCC3)cc2)NC(=O)N1CCCCCC(=O)O (stereo not given)	ALOX15B inhib 25µM
O=C(O)c1cc(S(=O)(=O)Nc2cccc(F)c2)ccc1Cl	none (no result: ALOX15B inhib)
O[C@H]([C@H](O)[C@@H](O)c1nc2ccccc2[nH]1)[C@@H](O)c1nc2ccccc2[nH]1	ALOX12 inhib inconclusive
Cc1ccc2[nH]c(=S)cc(C)c2c1	ALOX15B inhib 12.6µM
CCOC(=O)N1CCN(c2cc3[nH]c(=S)[nH]c3cc2F)CC1	none
COc1ccc(C2=CC(c3cc(OC)c(OC)c(OC)c3)NC(=S)N2)cc1 (stereo not given)	ALOX15B inhib inconclusive
c1ccc(CCc2cccnc2)nc1	none
CCOC(=O)Cc1csc(NC(=O)c2sc3nc4cc(C)ccc4cc3c2N)n1	none (no result: ALOX15B inhib)
O=C(O)c1ccc(NC(=S)NC2CCCCC2)cc1	none (no result: ALOX15B inhib)
C=C(C)CC1Nc2ccccc2NC1CC(=C)C (stereo not given)	ALOX15B inhib 25.1µM
Clc1ccc(NNc2ccnc3cc(Cl)ccc23)cc1	ALOX15B inhib 16µM
COc1ccc(-c2c(N)nnc3c2[nH]c2ccccc23)cc1OC	none
CCCN(CCc1ccccc1)[C@H]1CCc2c(O)cccc2C1	none
COc1cc2c(cc1OC)-c1cc3nc4ccccc4nc3n1C(C)(C)C2	ALOX15B inhib 25.1µM
Cc1cccc(NC(=S)/N=C(\N)Nc2nc(C)c3ccccc3n2)c1	ALOX12 inhib 7.9µM (no result: ALOX15B inhib)
